nsP2pro inh – inhibitors of chikungunya virus nsP2 protease | FRET peptide cleavage, nsP2pro, fluorescence 1 h | Potency, µM (titrated, usually from 24.9 µM), inactives show top-dose activity change, negative = inhibition, usual class: inhibitors | 1.1% of 31,000 active | AID 1964107; also: nearly all actives have a fitted effect of over 60% in size
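Enzyme 150 nM, substrate 2.5 uM (both final); Tris-HCl 10 mM pH 8.0 + 0.01% Tween 20; cpd up to 25 uM, 7 pts; 15 min preinc., 1 h RT; fluorescence ex 525/em 598.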
CHIKV nsP2 cell – cell-based CHIKV nsP2 protease inhibition, secondary; shares compounds with nsP2pro inh; cell-based CHIKV nsP2 protease reporter assay; Potency, µM (doses to about 51.1 µM), for the others: at the top dose activity change, negative = inhibition, hits mostly inhibitors; 10% of 450 active; also: nearly all actives have a fitted effect of over 70% in size
NSP2 full ctr – full-length CHIKV NSP2 protease inhibition, selectivity. shares compounds with nsP2pro inh. Full-length CHIKV NSP2 protease enzymatic counterscreen. Potency, µM (series often up to 50.7 µM), for inactives: at the top dose activity change, negative = inhibition, actives largely listed as inhibitors. 39% of 410 active. AID 1964101; also: nearly all actives have a fitted effect of over 65% in size
Furin counterscr – selectivity counter-screen for CHIKV nsP2 protease inhibitors: human furin. Recombinant human furin enzymatic counterscreen, fluorogenic substrate. shares compounds with nsP2pro inh. Potency, µM (doses to about 50.6 µM), for inactives: at the highest dose activity change, negative = inhibition, usual class: inhibitors. 6% of 410 active
NS23 peptide cs – selectivity test for CHIKV nsP2 protease inhibitors: endogenous NS2/3 peptide. shares compounds with nsP2pro inh. Purified CHIKV nsP2 protease, endogenous NS2/3 peptide cleavage. Potency, µM (top dose mostly 51 µM), inactives show top-dose activity change, negative = inhibition, actives largely listed as inhibitors. 34% of 410 active. AID 1964103; also: nearly all actives have a fitted effect of over 55% in size
Papain counter – selectivity counter-screen for CHIKV nsP2 protease inhibitors: papain | shares compounds with nsP2pro inh | purified papain protease activity, enzymatic inhibition | Potency, µM (doses to about 51 µM), without a hit: at the highest dose activity change, negative = inhibition, hits mostly inhibitors | 5% of 410 active
nsP2pro confirm – confirmation of CHIKV nsP2 protease inhibitors; shares compounds with nsP2pro inh; CHIKV nsP2 protease enzymatic activity, qHTS; Potency, µM (titrated, usually from 25.5 µM), for the others: at the top dose activity change, negative = inhibition, most hits filed as inhibitors; 43% of 410 active; also: nearly all actives have a fitted effect of over 75% in size
HCV NS3 4A cs – HCV NS3/4A protease inhibition, counterscreen; 20% of 410 active; HCV NS3/4A protease biochemical counterscreen; Potency, µM (series often up to 50.9 µM), actives largely listed as inhibitors; shares compounds with nsP2pro inh; also: nearly all actives have a fitted effect of over 55% in size
An asterisk follows results filed as active; i = inactive; u = inconclusive; x = no result shown; ! = repeats disagree; [ ] = remark or other dose. The sample as a whole holds a higher share of hits than the screen did. Calls follow the shape of the full dose curve. % is scaled to controls: 0 for no effect and ±100 for the full control effect; potency is read from the fitted curve at half-maximal effect.

SMILES | nsP2pro inh | CHIKV nsP2 cell | others
Cc1ccnc(NC(=S)N2CCc3ccccc3C2)c1 | -7% | x
O=C1NC(Cc2c[nH]c3ccccc23)C(=O)NC1Cc1c[nH]c2ccccc12 (configuration not stated) | 6.1µM* | -1%[33.5 µM] | NSP2 full ctr=-15%[33.5 µM];Furin counterscr=-5%[33.5 µM];NS23 peptide cs=-21%[33.5 µM];Papain counter=u;nsP2pro confirm=-39%[16.7 µM];HCV NS3 4A cs=i
CC(CCC(=O)O)[C@H]1CC[C@H]2[C@@H]3CC[C@@H]4C[C@H](O)CC[C@]4(C)[C@H]3C[C@H](O)[C@]12C (some centres not stated) | -5% | x
NCCCC[C@@H]1NC(=O)[C@@H](Cc2c[nH]c3ccccc23)NC(=O)[C@H](c2ccccc2)NC(=O)[C@@H]2C[C@@H](OC(=O)NCCN)CN2C(=O)[C@H](Cc2ccccc2)NC(=O)[C@H](Cc2ccc(OCc3ccccc3)cc2)NC1=O | 88%[10 µM] | x
CC(=O)OC1C(O)CC(O[C@@H]2O[C@H](CO)[C@@H](O)[C@H](O)[C@H]2O)C2CCC3C(=O)OC(c4ccoc4)CC3(C)C21 (some centres not stated) | u | 4%[17.6 µM] | NSP2 full ctr=5%[17.3 µM];Furin counterscr=9%[17.3 µM];NS23 peptide cs=-2%[17.2 µM];Papain counter=-5%[17.2 µM];nsP2pro confirm=-19%[8.62 µM];HCV NS3 4A cs=i
O=C(c1ccc(CN2C(=O)NC3(CCOCC3)C2=O)cc1)N1CCc2ccccc2C1 | 1% | x
CC(=O)O[C@@H]1CC2C(C)(C)C(=O)C=C[C@]2(C)C2CC[C@]3(C)C(=CC(=O)O[C@H]3c3ccoc3)[C@@]21C (some centres not stated) | 2% | x
Cn1nnnc1SCC1=C(C(=O)O)N2C(=O)[C@H](NC(=O)C(O)c3ccccc3)C2SC1 (some centres not stated) | -19% | x
CN(C)CCNC(=O)c1ccnc(-c2nnc3ccc(N(C)c4ccccc4)nn23)c1 | i | x
CCc1noc(-c2cn(C3CCN(C(=O)c4cc(Cl)ccc4F)CC3)nn2)n1 | 3% | x
C=C1C(=O)O[C@@H]2C[C@H](C)[C@@H]3CC(=O)C(C)=C3C[C@H]12 | 0.44µM* | u | NSP2 full ctr=u;Furin counterscr=-7%;NS23 peptide cs=u;Papain counter=-3%;nsP2pro confirm=u;HCV NS3 4A cs=i
COC(=O)c1ccc(O)c2ncc(-c3ccc(C(=O)N4CCNCC4)cc3)cc12 | i | x
C=C/C=C/C[C@@H](C)[C@@H](O)[C@H]1C(=O)N[C@@H](CC)C(=O)N(C)CC(=O)N(C)[C@@H](CC(C)C)C(=O)N[C@@H](C(C)C)C(=O)N(C)[C@@H](CC(C)C)C(=O)N[C@@H](C)C(=O)N[C@H](C)C(=O)N(C)[C@@H](CC(C)C)C(=O)N(C)[C@@H](CC(C)C)C(=O)N(C)[C@@H](C(C)C)C(=O)N1C | 0% | x
CN1CCC(C(=O)c2cccc(NC(=O)c3c(F)cc(F)cc3F)n2)CC1 | -15% | x
O=S(=O)(O)c1ccccc1 | -1% | x
O=[N+]([O-])C(Br)(CO)CO | 2.5µM* | 0% | NSP2 full ctr=9.2µM*;Furin counterscr=2%;NS23 peptide cs=9.2µM*;Papain counter=-7%;nsP2pro confirm=1.6µM*;HCV NS3 4A cs=u
CC1=NOC2(CCN(Cc3ccc(Cl)cc3)CC2)C1 | i | x
Cc1ccccc1OC1=NS(=O)(=O)c2ccccc21 | i | x
COc1cccc2sc(NC(=O)c3ccc4c(c3)OCCN(C3CCC3)C4)nc12 | i | x
CCN(CC)C(=O)[C@@H]1CCC[C@@H](NC(=O)c2ccc(Cl)cc2)CN(C)C(=O)C1 | -7%[39.2 µM] | x
N#Cc1cccc(NC(=O)Nc2nnc(-c3ccncc3)s2)c1 | 1% | x
O=C(NC1CCCc2c1cnn2-c1ccc(F)cc1F)c1ccc(C(=O)c2ccccc2)cc1 (configuration not stated) | -3% | x
CN(C(=O)c1cc2nc(-c3ccco3)cc(C(F)(F)F)n2n1)c1ccc(OC(F)(F)Cl)cc1 | -25% | x

Bioassay records as filed in PubChem BioAssay.
